Sampled rows, rich in hits. Any-hit rate of the full collection: about 8.9%.
DRD3 antagonist: antagonists of human D3 dopamine receptor; P35462; D3R cells, DiscoveRx beta-arrestin luminescence, antagonist mode; active compounds read low; max response, negative = inhibition, %; 2.5% of 360,000 active; AID 652054; in the data active = max response below about -50%; inconclusive = no clear call, values can overlap the other calls; also: % is scaled to controls: 0 for no effect and ±100 for the full control effect
Target sequence (P35462 whole entry, looked up): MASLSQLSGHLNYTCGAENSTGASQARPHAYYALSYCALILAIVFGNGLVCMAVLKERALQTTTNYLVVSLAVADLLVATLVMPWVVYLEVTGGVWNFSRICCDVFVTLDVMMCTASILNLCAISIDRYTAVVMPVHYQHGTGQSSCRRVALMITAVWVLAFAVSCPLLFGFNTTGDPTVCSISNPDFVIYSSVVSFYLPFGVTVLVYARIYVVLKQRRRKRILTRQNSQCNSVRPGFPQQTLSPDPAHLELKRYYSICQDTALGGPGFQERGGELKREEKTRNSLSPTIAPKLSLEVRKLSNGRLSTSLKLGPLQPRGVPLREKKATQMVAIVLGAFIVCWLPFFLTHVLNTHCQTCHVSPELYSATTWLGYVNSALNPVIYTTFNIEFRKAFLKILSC
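Cells expressing the human receptor were seeded at 1500 cells/well, incubated overnight at 37 degrees C in 5% CO2, then exposed to library compounds with dopamine controls for 90 minutes at 37 degrees C before luminescent detection.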
SW480 rerep: DNA re-replication induction in SW480 cells. SW480 DNA re-replication, Hoechst DNA content imaging, 48 h. Potency, µM (doses to about 46.1 µM), for the others: at the highest dose re-replication activation, actives largely listed as activators. 1.8% of 340,000 active. AID 624297; also: potency is read from the fitted curve at half-maximal effect; % of control where 0% means no effect; nearly all actives have a fitted effect of over 55% in size
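SW480 cells exposed to compounds for 48 hr at 37 C, 5% CO2, then Hoechst-stained 40 min. Nuclear DNA content imaged by fluorescence scanning (405 nm excitation, 500-530 nm emission); re-replication scored as increased high-intensity nuclei.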
MCF10A rereplic: inducers of DNA re-replication in MCF 10A breast cells; 2.9% of 350,000 active; AID 624296; Potency, µM (highest dose often 46.1 µM), inactives show at the top dose activity, positive = re-replication, most hits filed as activators; MCF 10A DNA re-replication, Hoechst nuclear intensity, 48 h; also: potency is read from the fitted curve at half-maximal effect; % of control where 0% means no effect; nearly all actives have a fitted effect of over 50% in size
DRD3 agonist: agonists of human D3 dopamine receptor; max activation, %; D3R DiscoveRx beta-arrestin cells, luminescence, 90 min; 0.58% of 410,000 active; AID 652048; in the data active = max activation above about 30%; also: 0% is about no effect
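Agonist mode: compounds and dopamine controls were applied to plated cells for 90 min at 37 degrees C after an overnight attachment at 1500 cells/well. Luminescent read-out followed 30 - 60 minutes at room temperature with DiscoveRx detection reagent.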
KB-V1 MDR tox: kills drug-selected multidrug resistant KB-V1 cells | KB-V1 MDR cells viability, CellTiter-Glo, 72 h | Potency, µM (titrated, usually from 46.1 µM), actives largely listed as cytotoxic | 3.4% of 400,000 active; also: potency is read from the fitted curve at half-maximal effect; % is scaled to controls: 0 for no effect and ±100 for the full control effect; nearly all actives have a fitted effect of over 60% in size
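Readout: CellTiter-Glo luminescence, 10 min after addition. Cells: KB-V1 MDR subline, 72 h at 37 degrees C with compound. Analysis: corrected, normalized data fitted to concentration-effect curves.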
KB-3-1 cytotox: KB-3-1 parental cell cytotoxicity; KB-3-1 viability, CellTiter-Glo ATP luminescence, 72 h; Potency, µM (doses to about 46.1 µM), hits mostly cytotoxic; 1.4% of 400,000 active; also: potency is read from the fitted curve at half-maximal effect; % is scaled to controls: 0 for no effect and ±100 for the full control effect; nearly all actives have a fitted effect of over 60% in size
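Luminescent ATP read-out (CellTiter-Glo) measures survival of drug-naive KB-3-1 cells after 72 h compound exposure at 37 °C. Titration series was screened from lowest to highest concentration, with DMSO vehicle plates as background controls.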
* = called active by the depositor; i = inactive; ? = inconclusive; . = no result shown. Unless noted, calls follow the shape of the dose curve; as a rule, active = well fitted curve in the direction sought with a large enough effect; inconclusive = small, poorly fitted or top-dose-only effect, or another doubt; inactive = no such curve, though single readings can be large; an effect the other way counts as inactive or inconclusive.

SMILES	DRD3 antagonist	SW480 rerep	MCF10A rereplic	DRD3 agonist	KB-V1 MDR tox	KB-3-1 cytotox
Cc1[nH]n(-c2ccc([N+](=O)[O-])cc2)c(=O)c1C=NCCN1CCN(C(=O)c2cccc(F)c2)CC1	-14	-2%	21%	-3	16µM*	i
NC(=O)c1nsc(C(=O)N(c2ccccc2F)C(C(=O)NCc2ccc(F)cc2)c2ccc(O)cc2)c1N (stereo not drawn)	36	?	23µM*	7	i	?
Cc1cc2n(c(=O)c1C#N)CCCN2c1cccc(Cl)c1	26	-2%	3%	15	13µM*	i
CC[C@]12c3[nH]c4ccccc4c3CCN1C(=O)C(CC(=O)NCCCN(C)C)C[C@@H]2C(=O)N1CCN(C(=O)C2CC2)CC1 (stereo partly drawn)	-59*	?	-1%	-8	i	i
COc1ccccc1Cn1c(=S)[nH]c2cc(C(=O)N3CCCC(C)C3)ccc2c1=O (stereo not drawn)	-10	.	.	-7	i	21µM*
O=C1COc2ccc(-c3csc(=Nc4ccc(OC(F)F)cc4)n3CC3CCCO3)cc2N1 (stereo not drawn)	-27	?	16µM*	-19	2.9µM*	?
CC(=O)n1cc([C@H]2C=C(C(N)=O)O[C@@H](OCc3ccc(CO)cc3)C2)c2ccccc21	66	-8%	14%	36*	i	i
COc1ccc(-n2cc(-c3ccccc3)c3c(NCCc4ccc(OC)c(OC)c4)ncnc32)cc1	.	.	.	14	.	.
Fc1ccc(NC(=S)NCc2cccs2)cc1	0	?	-55%	-5	18µM*	?
Cc1cccc(NC(=O)Cn2nnc(C(=O)NCc3cccs3)c2N)c1C	11	1%	1%	7	i	i
CC1=Nc2cc(C(=O)NCCCOC(C)C)ccc2Sc2ccc(C)cc21	-15	6.5µM*	9.2µM*	-1	4.1µM*	2.9µM*
c1ccc(N2CCN(c3nc(-c4cccs4)nc4ccccc34)CC2)cc1	7	-1%	23µM*	6	i	i
COc1ccc(-c2cnc3c(NC(C)=O)cc(-c4ccc(C(=O)NC5CC5)cc4)cn23)cc1OC	226	.	.	36*	i	i
Cc1ccccc1OCCn1c(-c2ccc(Cl)cc2)nc2ccccc2c1=O	.	.	.	-3	?	i
COCCSc1nnc(NC(=O)Cc2ccc(OC)c(OC)c2)s1	-17	23µM*	10%	-5	?	?
COc1ccc(CNCC(O)COCc2cccs2)cc1 (stereo not drawn)	-21	4%	0%	-21	?	i
CC(CNC(=O)C1CCN(S(=O)(=O)c2ccc3c(ccn3C)c2)CC1)c1ccccc1 (stereo not drawn)	.	.	.	2	i	i
CC(NCc1ccc2c(c1)n(C)c(=O)n2C)c1ccccc1 (stereo not drawn)	.	.	.	-1	i	i
Cc1ccc(S(=O)(=O)N2CCOCC2)cc1NC(=O)COC(=O)CCc1c[nH]c2ccccc12	17	-2%	5%	-12	.	.
COc1cc2c(cc1OC)CN(C(=O)c1cccs1)CC2	-11	-7%	15%	-2	i	i
NC(=S)c1cc2cc(Br)ccc2oc1=O	-12	0%	-7%	-6	?	i
O=C(Nc1cc(S(=O)(=O)Nc2ccc(Cl)cc2)ccc1N1CCCCC1)c1ccc(F)cc1Cl	-14	?	14%	2	?	16µM*
CCOC(=O)c1[nH]c2ccccc2c1NC(=O)c1c(F)cccc1F	.	.	.	-8	i	i
O=S(=O)(Nc1nc2ccccc2[nH]1)c1ccccc1	-55*	-1%	-1%	0	21µM*	i
COc1ccccc1NC(=O)C1=C(C)Nc2nc(SCC(=O)c3ccc(C)cc3)nn2C1c1ccc(F)cc1 (stereo not drawn)	.	.	.	-17	i	i
SMILES	DRD3 antagonist	SW480 rerep	MCF10A rereplic	DRD3 agonist	KB-V1 MDR tox	KB-3-1 cytotox
CCOc1ccc(NC(=O)CC(=O)Nc2ccc(OCC)cc2)cc1	-2	-11%	2%	0	i	i
CC(O)(c1ccc(Cl)cc1)C(c1ccccc1)c1ccccn1 (stereo not drawn)	-5	0%	6%	1	?	i
Cc1ccc2c(c1)COc1c3ccc(C(=O)N4CCCCC4)cc3nn1-2	12	-11%	4%	9	?	i
Cc1ccc(NN2C(=O)C=CC2=O)cc1	11	-3%	-4%	0	i	i
COc1cc(C(=O)N2CCN(c3cccc(C)c3C)CC2)cc(OC)c1OC	-21	0.73µM*	10µM*	-1	2.6µM*	0.82µM*
COCCOCC(O)CN1CCN(c2ccccc2)CC1 (stereo not drawn)	-78*	?	12%	11	i	i
COc1cccc(/C=N/NC(=O)c2cc3c(OC)cccc3[nH]2)c1O	0	9.2µM*	0%	7	?	?
COc1ccc(C(=O)NCC(c2ccc(F)cc2)N2CCOCC2)cc1S(=O)(=O)N1CCCC1 (stereo not drawn)	8	-29%	0%	8	i	i
CC(OC(=O)c1cc2sccc2n1C)C(=O)NCc1ccco1 (stereo not drawn)	-10	0%	-12%	-5	i	i
CCN1CCN(c2ncc3c(n2)CC(c2ccc(OC)c(OC)c2)CC3=O)CC1 (stereo not drawn)	11	?	?	2	21µM*	16µM*
O=C(c1ccco1)N(Cc1cccs1)c1ccc(F)cc1	.	.	.	4	i	i
COc1c(Cl)c(=O)oc2ccc(Cl)cc12	12	.	.	-6	i	i
O=C(C[n+]1ccccc1Cl)c1ccc2c(c1)CCCC2	.	.	.	.	i	i
C/C(CC(=O)Nc1ccccn1)=N\NC(=O)c1ccccc1O	-7	1.3µM*	14%	-1	i	?
COc1ccc(OCC(=O)NNC(=O)C2CCN(c3ncnc4sc(C)c(C)c34)CC2)cc1	4	-6%	?	2	i	i
Cc1cccc(N2CCN(S(=O)(=O)c3nnc(NC(=O)c4ccc(Cl)cc4)s3)CC2)c1	.	.	.	10	?	i
CSc1ccc(CNC(=O)CCn2ccc3cc(S(=O)(=O)N4CCC(C)CC4)ccc32)cc1	.	.	.	2	i	i
O=C(CNC(=O)c1cccc(Br)c1)N/N=C/c1cc(Br)cc(Br)c1O	-71*	-7%	-2%	-30	i	i
CC1(C)[C@@H](O)CC[C@]2(C)[C@H]3C(=O)C=C4[C@@H]5C[C@@](C)(C(=O)O)CC[C@]5(C)CC[C@@]4(C)[C@]3(C)CC[C@@H]12	0	-11%	-37%	18	i	i

Screening results (PubChem)
